Test results from PubChem BioAssay (Tox21).
“And” between values parts separate entries of the source, which are not always exact repeats. Equal entries are not always repeated. Records with an inconclusive call do not appear. A call without a number means that no potency is given here. Some compounds were tested as several samples or in several runs, with calls that do not always agree. The source made the active and inactive calls. Calls come from the whole dose curve; as a rule, active = well fitted cell-killing curve with a large enough effect in the repeat runs; inconclusive = weak or mixed curves; inactive = flat fitted curve, though single readings scatter.

Experiment: qHTS RealTime-Glo MT Cell Viability Assay in HepG2 cells - 16 hour (AID 1224885); note: nearly all actives have a fitted effect of over 50% in size
Details: RealTime-Glo luminescence; series mostly up to 76.8 µM
Excerpt: U.S. Tox21 Program National Center for Advancing Translational Sciences [NCATS] NIH Chemical Genomics Center [NCGC] U.S. Environmental Protection Agency [EPA] National Institutes of Environmental Health Sciences [NIEHS] National Toxicology Program [NTP] U.S. Food and Drug Administration [FDA] Tox21 Assay Overview: Measure of cell viability is critical in the cell-base assay. Analysis of cell viability is necessary for the characterization of cell responses to cytotoxic drugs and environmental stress. A RealTime-Glo MT Cell Viability Assay to monitor cell viability in real time of continues cell culture during 40 hours of compound treatment was used to screen Tox21 10K library compounds in HepG2 cells. The RealTime-Glo MT Cell Viability Assay is a nonlytic, homogeneous, bioluminescent method to measure cell viability in real time using a simple, plate-based method. The assay involves adding NanoLuc luciferase and a cell-permeant prosubstrate to cells in culture. Viable cells reduce the proprietary prosubstrate to generate a substrate for NanoLuc luciferase. This substrate diffuses from cells into the surrounding culture medium, where it is rapidly used by the NanoLuc Enzyme to produce a luminescent signal. The signal correlates with the number of viable cells, making the assay well suited for cytotoxicity studies.
Tox21 Assay Protocol Summary: The mixture of HepG2 cell suspension and reagents were dispensed at 600cells/6 ul/well in 1536-well tissue culture treated black solid bottom plates using a Multidrop dispenser. After the assay plates were incubated at a 37 C/5% CO2 incubator for 5 hours, 23 nL of compounds dissolved in DMSO, positive and negative controls was transferred to the assay plate by a pintool work station. The plates were incubated at 37 C for 40 hours. The luminescence intensity were measured at 0h, 8h, 16h, 24h, 32h and 40h time points using ViewLux plate reader during compound treatment.
Potency is the fitted concentration of half-maximal effect.

Row | Compound | Potency
1 | CC1(C)O[C@@H]2C[C@H]3[C@@H]4C[C@H](F)C5=CC(=O)C=C[C@]5(C)[C@@]4(F)[C@@H](O)C[C@]3(C)[C@]2(C(=O)CO)O1 | inactive
2 | Cc1ccc(C)c(O)c1 | inactive
3 | CC1=CC(C)(C)Nc2ccccc21 | inactive
4 | [O-]/[N+](=N\O)c1ccccc1 | inactive
5 | CCCN1C=CN(C)C1 | inactive
6 | Cc1ccc2c(c1)C(=O)OC2=O | inactive
7 | CC(C)[N+](C)(CCOC(=O)C1c2ccccc2Oc2ccccc21)C(C)C | inactive
8 | C[C@]12CC[C@@H]3c4ccc(O)cc4CC[C@H]3[C@@H]1CC[C@H]2O | inactive
9 | FC(F)(F)C(Cl)Br (stereo not given) | inactive
10 | O=C1CCc2ccccc2O1 | inactive
11 | NCCS(=O)(=O)O | inactive
12 | CCCCCCCCCCCCO | inactive
13 | Oc1ccc(C(c2ccc(O)cc2)C(Cl)(Cl)Cl)cc1 | inactive
14 | O=C(O)COCCN1CCN(C(c2ccccc2)c2ccc(Cl)cc2)CC1 (stereo not given) | inactive
15 | C=C1C[C@H]2[C@@H]3C=C(C)C4=CC(=O)CC[C@]4(C)[C@H]3CC[C@]2(C)[C@@]1(OC(C)=O)C(C)=O | inactive
16 | CC(C)[C@@H]1CC[C@@H](C)CC1=O | inactive
17 | C=C[C@H]1CN2CC[C@H]1C[C@@H]2[C@@H](O)c1ccnc2ccc(OC)cc12 | inactive
18 | CCCCCCOCCOCCO | inactive
19 | c1ccc2ncccc2c1 | inactive
20 | CCC/C=C/C=O | inactive

Row | Compound | Potency
21 | C/C=C/C(=O)N(CC)c1ccccc1C | inactive
22 | CCCCCC1C(=O)CCC1CC(=O)OC (stereo not given) | inactive
23 | Nc1ccc(N)c(Cl)c1 | inactive and 43.6 µM (active)
24 | COC(=O)CC(=O)OC | inactive
25 | Nc1ccc2c(O)cc(S(=O)(=O)O)cc2c1 | inactive
26 | CN1CCOCC1 | inactive
27 | CC1(C)NC(=O)N(c2ccc([N+](=O)[O-])c(C(F)(F)F)c2)C1=O | inactive
28 | CC(C)(Oc1ccc(Cl)cc1)C(=O)O | inactive
29 | C=CCCCCCCCCCC | inactive
30 | Cc1ccc(S(=O)(=O)NCl)cc1 | inactive
31 | NCCN | inactive
32 | CC/C(=C(/CC)c1ccc(O)cc1)c1ccc(O)cc1 | inactive
33 | O=C(O)CCCC(=O)O | inactive
34 | CC[C@]12CCCN3CCc4c(n(c5ccccc45)[C@@](O)(C(=O)OC)C1)[C@@H]32 | inactive
35 | Cc1cccc(Nc2ccccc2C(=O)O)c1C | inactive
36 | ClC/C=C/CCl | inactive
37 | C[C@]12C=CC(=O)C=C1CC[C@H]1[C@@H]3C[C@@H](O)[C@](O)(C(=O)CO)[C@@]3(C)C[C@H](O)[C@@]12F | inactive
38 | Cc1ccc(C(C)(C)C)cc1 | inactive
39 | Cc1ccc(S(=O)(=O)O)cc1C | inactive
40 | O=C(O)CCCCCCCCCCCC(=O)O | inactive
